SMILES strings stand for the structures.

Experimental findings from ChEMBL document CHEMBL2218924, “A broad activity screen in support of a chemogenomic map for kinase signalling research and drug discovery” (Biochem J, 2013) are described below.

The target in experiment [1] is Rho-associated protein kinase 1 (Homo sapiens) (UniProt Q13464). The note with it: at 1 µM.
Experiment [2] shares this target. Conditions: at 10 µM.
The target in experiment [3] is Rho-associated protein kinase 2 (Homo sapiens) (UniProt O75116). Conditions: at 10 µM.
Rho-associated protein kinase 2 (Homo sapiens), sequence (O75116 whole entry, looked up): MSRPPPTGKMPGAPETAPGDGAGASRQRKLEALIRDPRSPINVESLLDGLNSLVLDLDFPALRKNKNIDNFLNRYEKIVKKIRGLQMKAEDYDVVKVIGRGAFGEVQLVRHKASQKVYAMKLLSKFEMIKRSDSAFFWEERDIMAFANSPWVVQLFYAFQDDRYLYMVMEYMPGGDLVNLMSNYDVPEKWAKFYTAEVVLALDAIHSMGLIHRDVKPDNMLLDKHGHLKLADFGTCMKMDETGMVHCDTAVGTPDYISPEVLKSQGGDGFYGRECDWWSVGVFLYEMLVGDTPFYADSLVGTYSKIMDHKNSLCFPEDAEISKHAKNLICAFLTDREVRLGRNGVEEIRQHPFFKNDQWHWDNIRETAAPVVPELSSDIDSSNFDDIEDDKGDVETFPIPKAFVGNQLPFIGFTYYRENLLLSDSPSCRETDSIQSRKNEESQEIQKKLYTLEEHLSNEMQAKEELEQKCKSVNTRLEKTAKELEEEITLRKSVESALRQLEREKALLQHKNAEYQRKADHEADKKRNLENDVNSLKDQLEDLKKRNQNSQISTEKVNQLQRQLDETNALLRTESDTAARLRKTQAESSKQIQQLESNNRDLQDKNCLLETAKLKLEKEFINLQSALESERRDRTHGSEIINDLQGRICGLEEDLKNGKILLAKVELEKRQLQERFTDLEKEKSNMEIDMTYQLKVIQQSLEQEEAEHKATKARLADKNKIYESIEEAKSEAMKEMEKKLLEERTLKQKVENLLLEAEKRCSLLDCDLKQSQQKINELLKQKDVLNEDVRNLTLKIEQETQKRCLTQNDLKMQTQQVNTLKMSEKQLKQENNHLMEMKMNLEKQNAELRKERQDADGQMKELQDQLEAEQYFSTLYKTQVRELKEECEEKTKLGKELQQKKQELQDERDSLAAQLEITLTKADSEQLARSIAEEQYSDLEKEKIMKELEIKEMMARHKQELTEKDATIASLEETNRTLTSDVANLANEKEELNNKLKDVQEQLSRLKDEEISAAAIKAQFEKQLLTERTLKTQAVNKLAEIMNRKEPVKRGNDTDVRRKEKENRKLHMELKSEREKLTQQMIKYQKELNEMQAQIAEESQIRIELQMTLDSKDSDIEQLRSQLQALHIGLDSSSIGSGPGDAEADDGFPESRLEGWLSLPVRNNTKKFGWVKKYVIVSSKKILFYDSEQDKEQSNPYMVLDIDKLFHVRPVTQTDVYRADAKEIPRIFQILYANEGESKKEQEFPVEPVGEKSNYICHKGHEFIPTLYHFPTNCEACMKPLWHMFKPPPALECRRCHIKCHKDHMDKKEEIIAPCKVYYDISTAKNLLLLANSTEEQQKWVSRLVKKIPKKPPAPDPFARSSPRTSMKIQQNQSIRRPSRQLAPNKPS
For experiment [4], the target named is Proto-oncogene tyrosine-protein kinase receptor Ret (Homo sapiens) (UniProt P07949). The note with it: at 1 µM.
Experiment [5] addresses Macrophage-stimulating protein receptor (Homo sapiens) (UniProt Q04912). Conditions: at 1 µM.
Experiment [6] has the same target. Conditions: at 10 µM.
Experiment [7] concerns the target Proto-oncogene tyrosine-protein kinase receptor Ret (Homo sapiens) (UniProt P07949). Conditions: at 10 µM.
For experiment [8], the target named is Rho-associated protein kinase 2 (Homo sapiens) (UniProt O75116). The note with it: at 1 µM.
The target in experiment [9] is Proto-oncogene tyrosine-protein kinase ROS (Homo sapiens) (UniProt P08922). Conditions: at 1 µM.
Proto-oncogene tyrosine-protein kinase ROS (Homo sapiens), sequence (P08922 whole entry): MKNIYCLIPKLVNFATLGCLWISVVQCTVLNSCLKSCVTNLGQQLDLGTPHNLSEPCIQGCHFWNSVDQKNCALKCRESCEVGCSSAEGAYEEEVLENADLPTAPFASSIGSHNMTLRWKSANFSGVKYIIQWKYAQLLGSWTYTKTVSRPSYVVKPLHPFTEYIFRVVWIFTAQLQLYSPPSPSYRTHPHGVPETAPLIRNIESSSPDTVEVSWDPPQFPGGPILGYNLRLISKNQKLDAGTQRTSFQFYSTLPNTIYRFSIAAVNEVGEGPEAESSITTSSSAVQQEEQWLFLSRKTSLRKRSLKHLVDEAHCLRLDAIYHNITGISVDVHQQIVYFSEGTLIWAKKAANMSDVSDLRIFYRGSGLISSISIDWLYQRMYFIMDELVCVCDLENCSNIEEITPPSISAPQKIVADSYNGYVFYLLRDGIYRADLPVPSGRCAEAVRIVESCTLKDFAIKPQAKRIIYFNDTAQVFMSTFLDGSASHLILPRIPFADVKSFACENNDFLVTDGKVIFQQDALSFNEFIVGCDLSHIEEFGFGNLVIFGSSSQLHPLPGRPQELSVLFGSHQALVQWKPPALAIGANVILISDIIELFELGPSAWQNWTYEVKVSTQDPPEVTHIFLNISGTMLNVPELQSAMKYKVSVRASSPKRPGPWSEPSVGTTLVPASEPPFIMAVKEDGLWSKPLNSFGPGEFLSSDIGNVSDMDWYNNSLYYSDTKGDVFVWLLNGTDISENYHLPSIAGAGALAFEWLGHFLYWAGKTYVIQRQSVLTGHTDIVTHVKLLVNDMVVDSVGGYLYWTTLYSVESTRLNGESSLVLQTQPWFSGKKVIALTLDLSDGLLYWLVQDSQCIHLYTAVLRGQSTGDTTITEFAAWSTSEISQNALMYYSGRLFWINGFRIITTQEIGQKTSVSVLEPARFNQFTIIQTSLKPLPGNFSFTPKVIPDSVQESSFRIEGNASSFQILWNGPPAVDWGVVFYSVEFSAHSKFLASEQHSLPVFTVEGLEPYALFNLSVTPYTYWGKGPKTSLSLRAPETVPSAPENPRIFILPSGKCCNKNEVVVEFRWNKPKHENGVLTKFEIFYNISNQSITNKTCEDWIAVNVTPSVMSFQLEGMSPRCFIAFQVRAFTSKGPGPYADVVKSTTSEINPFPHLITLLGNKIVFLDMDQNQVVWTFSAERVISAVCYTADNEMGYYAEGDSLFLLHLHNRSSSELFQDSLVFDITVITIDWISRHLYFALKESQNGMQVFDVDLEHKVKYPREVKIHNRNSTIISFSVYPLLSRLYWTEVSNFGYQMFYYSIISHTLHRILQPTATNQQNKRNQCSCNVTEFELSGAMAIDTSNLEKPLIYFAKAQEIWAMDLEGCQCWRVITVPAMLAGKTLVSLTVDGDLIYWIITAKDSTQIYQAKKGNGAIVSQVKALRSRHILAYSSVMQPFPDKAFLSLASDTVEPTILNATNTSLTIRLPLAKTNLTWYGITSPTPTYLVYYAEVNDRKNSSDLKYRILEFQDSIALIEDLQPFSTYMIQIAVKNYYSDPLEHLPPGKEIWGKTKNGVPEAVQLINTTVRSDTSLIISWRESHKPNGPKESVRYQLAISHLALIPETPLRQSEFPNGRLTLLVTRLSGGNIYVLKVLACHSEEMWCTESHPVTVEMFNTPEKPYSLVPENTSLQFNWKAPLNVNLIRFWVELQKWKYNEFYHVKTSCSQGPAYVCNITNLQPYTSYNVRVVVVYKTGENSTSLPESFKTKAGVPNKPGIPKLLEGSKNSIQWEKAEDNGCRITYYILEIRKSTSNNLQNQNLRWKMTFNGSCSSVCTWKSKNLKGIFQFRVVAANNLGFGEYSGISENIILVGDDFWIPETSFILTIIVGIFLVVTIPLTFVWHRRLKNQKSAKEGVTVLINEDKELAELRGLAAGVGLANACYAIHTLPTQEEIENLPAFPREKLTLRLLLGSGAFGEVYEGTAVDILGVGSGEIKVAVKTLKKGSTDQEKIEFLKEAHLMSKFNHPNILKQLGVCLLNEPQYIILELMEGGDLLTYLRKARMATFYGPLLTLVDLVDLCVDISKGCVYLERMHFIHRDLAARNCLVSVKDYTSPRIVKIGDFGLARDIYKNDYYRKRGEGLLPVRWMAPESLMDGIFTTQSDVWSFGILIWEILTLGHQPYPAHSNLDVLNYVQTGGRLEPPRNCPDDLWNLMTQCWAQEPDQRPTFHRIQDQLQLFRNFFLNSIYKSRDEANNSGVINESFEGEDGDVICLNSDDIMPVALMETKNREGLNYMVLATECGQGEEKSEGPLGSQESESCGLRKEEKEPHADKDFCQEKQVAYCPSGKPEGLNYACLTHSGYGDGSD
The target is the same in experiment [10]. Conditions: at 10 µM.

Rho-associated protein kinase 1 (Homo sapiens), sequence (Q13464 2-1354 limits assumed): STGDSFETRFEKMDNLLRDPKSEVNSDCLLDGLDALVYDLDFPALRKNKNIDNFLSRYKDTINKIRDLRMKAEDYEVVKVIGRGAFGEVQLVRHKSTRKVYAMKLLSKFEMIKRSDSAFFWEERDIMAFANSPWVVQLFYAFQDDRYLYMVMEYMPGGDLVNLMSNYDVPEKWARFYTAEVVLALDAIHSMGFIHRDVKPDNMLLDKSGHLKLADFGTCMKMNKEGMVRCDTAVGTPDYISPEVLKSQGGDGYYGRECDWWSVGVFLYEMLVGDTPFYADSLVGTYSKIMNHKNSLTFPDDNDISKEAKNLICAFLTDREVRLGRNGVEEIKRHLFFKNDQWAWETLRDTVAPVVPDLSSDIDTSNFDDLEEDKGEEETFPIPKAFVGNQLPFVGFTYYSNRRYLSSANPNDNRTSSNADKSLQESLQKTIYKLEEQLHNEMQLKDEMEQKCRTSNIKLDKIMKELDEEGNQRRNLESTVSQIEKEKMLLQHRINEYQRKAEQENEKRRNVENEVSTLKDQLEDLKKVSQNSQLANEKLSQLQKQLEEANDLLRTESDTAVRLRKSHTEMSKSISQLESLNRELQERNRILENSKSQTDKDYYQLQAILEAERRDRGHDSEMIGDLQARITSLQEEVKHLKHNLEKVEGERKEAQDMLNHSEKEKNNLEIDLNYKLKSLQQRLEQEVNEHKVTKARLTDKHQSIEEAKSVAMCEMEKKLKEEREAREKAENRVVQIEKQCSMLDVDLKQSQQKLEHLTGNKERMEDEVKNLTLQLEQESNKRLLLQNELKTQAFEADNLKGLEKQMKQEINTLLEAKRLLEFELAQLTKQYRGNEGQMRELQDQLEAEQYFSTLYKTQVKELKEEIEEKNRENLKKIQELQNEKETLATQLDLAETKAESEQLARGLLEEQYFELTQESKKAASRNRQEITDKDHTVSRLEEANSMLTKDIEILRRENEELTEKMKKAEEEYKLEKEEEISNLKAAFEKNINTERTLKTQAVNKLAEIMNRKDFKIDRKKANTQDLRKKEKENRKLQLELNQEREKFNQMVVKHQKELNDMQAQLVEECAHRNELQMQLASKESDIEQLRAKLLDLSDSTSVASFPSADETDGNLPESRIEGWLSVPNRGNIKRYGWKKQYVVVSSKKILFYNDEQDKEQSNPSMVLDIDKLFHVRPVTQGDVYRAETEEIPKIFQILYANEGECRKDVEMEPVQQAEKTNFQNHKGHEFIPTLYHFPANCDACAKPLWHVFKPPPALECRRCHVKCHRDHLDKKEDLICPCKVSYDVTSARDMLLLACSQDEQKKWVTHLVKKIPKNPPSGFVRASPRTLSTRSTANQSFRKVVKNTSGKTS

Regarding `COc1ccc2c(c[n+](C)c3c4cc5c(cc4ccc23)OCO5)c1OC`, the residual activity is 110% in [1]; 120% in experiment [2]; 82% in experiment [3]; 86% in experiment [4]; 86% in experiment [5]; 75% in experiment [6].
On to `c1cc(-c2cnn3cc(-c4ccc(OCCN5CCCCC5)cc4)cnc23)ccn1`, for which the residual activity in experiment [1] was 117%; in experiment [3] it was 40%; in [4] it was 51%; in [7], 5%; in experiment [5], 104%; in experiment [6], 83%.
Regarding `O=C1Nc2ccc3ncsc3c2/C1=C/c1c[nH]cn1`, the residual activity was determined as 59% in [1]; 23% in experiment [2]; 5% in [8]; 1% in [3]; 9% in [4]; 0% in [7]. In addition, the residual activity came to 60% in experiment [5], 11% in experiment [6], 88% in experiment [9] and 87% in [10].
As to `C[S+]([O-])c1ccc(-c2nc(-c3ccc(F)cc3)c(-c3ccncc3)[nH]2)cc1` (centres undefined), the residual activity in experiment [1] was determined as 70%; in [2], 74%; in experiment [8], 119%; in [3], 100%; in experiment [7], 46%; in experiment [5], 105%. For the same compound, the residual activity in experiment [6] worked out at 109%; in experiment [9] it was 117%; in experiment [10], 110%.
On to `CCn1cnc2c(Nc3cccc(Cl)c3)nc(N[C@@H]3CCCC[C@@H]3N)nc21`, for which the residual activity was determined as 115% in experiment [1]; 84% in [2]; 78% in experiment [8]; 53% in [3]; 61% in experiment [4]; 25% in [7]. For the same compound, the residual activity in experiment [5] worked out at 85%; in experiment [6] it was 77%; in [9] it was 93%; in experiment [10], 84%.
Consider `O=c1[nH]c2ccccc2n1C1CCN(Cc2ccc(-c3nc4cc5[nH]cnc5cc4nc3-c3ccccc3)cc2)CC1`, for which the residual activity in experiment [1] was 114%; in [2], 119%; in experiment [8], 103%; in experiment [3] it was 74%; in [4] it was 99%; in experiment [7] it was 83%. Also, the residual activity in experiment [5] is 103%; in experiment [6] it was 79%; in experiment [9] it was 96%; in [10] it was 93%.
In the case of `CCc1nc(-c2ccc(OC)cc2)[nH]c1-c1ccncc1`, the residual activity in experiment [1] is 113%; in experiment [2] it was 106%; in experiment [8], 107%; in experiment [3], 82%; in experiment [4] it was 106%; in experiment [7] it was 80%. Also, the residual activity in experiment [9] was 105%; in experiment [10] it was 101%.
For `O=C1NC(=O)c2c1c1c3ccccc3n3c1c1c2c2ccccc2n1C1CCC3O1`, the residual activity in experiment [2] is 95%; in [4] it was 37%; in [7] it was 34%; in experiment [9], 94%; in [10], 81%.
Consider `COc1cc(OC)c(/C=C2\C(=O)Nc3ccccc32)c(OC)c1`, for which the residual activity came out at 127% in experiment [1]; 126% in [2]; 88% in experiment [8]; 92% in [3]; 99% in [4]; 92% in [7]. Besides, the residual activity in experiment [5] was determined as 77%; in experiment [6], 72%; in experiment [9], 96%; in experiment [10], 63%.
Turning to `N/C(=N\[N+](=O)[O-])N/N=C\c1ccc(-c2cccc([N+](=O)[O-])c2)o1`, the residual activity in [1] was 134%; in [3], 98%; in [5] it was 63%; in experiment [6] it was 63%.
Take `O=[N+]([O-])/C=C/c1ccc2c(c1)OCO2`: the residual activity in experiment [1] is 109%; in experiment [2], 109%; in experiment [8] it was 99%; in experiment [3], 79%; in experiment [4] it was 96%; in [7], 108%. For the same compound, the residual activity worked out at 100% in experiment [5], 93% in [6], 95% in experiment [9] and 98% in experiment [10].
Take `COc1ccc2c(c1)/C(=C/c1cnc[nH]1)C(=O)N2`: the results for the residual activity in [1], in experiment [3] and in experiment [6] were 123%, 36% and 65%, respectively.
For the compound `COC(=O)[C@@]1(O)C[C@H]2O[C@]1(C)n1c3ccccc3c3c4c(c5c6ccccc6n2c5c31)C(=O)NC4`, the residual activity in experiment [1] is 50%; in experiment [2], 12%; in experiment [8], 15%; in [3] it was 2%; in [4], 2%; in [7] it was 1%. The residual activity was 33% in experiment [5], 3% in experiment [6], 21% in [9] and 3% in experiment [10].
As to `CC(C)[C@H](CO)Nc1nc(Nc2cccc(Cl)c2)c2ncn(C(C)C)c2n1`, the residual activity was found to be 115% in experiment [1]; 96% in experiment [2]; 95% in [8]; 76% in experiment [3]; 91% in experiment [4]; 27% in [7]. In addition, the residual activity was determined as 92% in [5], 86% in experiment [6] and 96% in experiment [10].
On to `O=S(=O)(NCCNC/C=C/c1ccc(Br)cc1)c1cccc2cnccc12`, for which the residual activity is 8% in experiment [8] and 0% in [3].
Regarding `CC(C)(C)c1cc(C=C(C#N)C#N)cc(Br)c1O`, the residual activity was found to be 102% in [1]; 82% in experiment [2]; 115% in [8]; 101% in experiment [4]; 108% in [7]; 108% in [9]. Moreover, the residual activity in experiment [10] turned out to be 111%.
In the case of `CO[C@H]1[C@@H](OC)C[C@H](C)[C@@H](OC)C2=CC(=O)C=C(NC(=O)/C(C)=C/C=C/[C@H](OC)[C@@H](OC(N)=O)/C(C)=C/[C@@H]1C)C2=O`, the figures for the residual activity in experiment [8] and in experiment [3] were 106% and 80%, respectively.
Turning to `COc1cc2ncnc(Nc3ccc(OCc4ccccc4)cc3)c2cc1OC`, the residual activity in experiment [1] was found to be 83%; in experiment [2] it was 96%; in experiment [8], 119%; in [3], 97%; in experiment [4], 75%; in experiment [7], 89%. The residual activity in [5] came to 88%; in [6], 80%; in [9], 108%; in [10] it was 101%.
With `COc1cc2nccc(Oc3ccc(NC(=O)Nc4cc(C)on4)c(Cl)c3)c2cc1OC`, the residual activity in experiment [8] turned out to be 76%; in experiment [3], 51%.
Take `O=C1c2ccccc2-c2nc3nnnn3nc21`: the residual activity was 112% in experiment [1]; 117% in experiment [2]; 105% in experiment [4]; 114% in experiment [7]; 103% in experiment [9]; 110% in experiment [10].
